“And” between values parts separate entries of the source, which are not always exact repeats. Equal entries are not always repeated. About 83,000 compounds went through this panel and 20% of them were active in at least one assay; those are over-represented in the sample as a whole.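 Single-concentration screen, 48 h exposure, 96-well plates. Endpoint: percent growth. Below 10 = active.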 The source made the active and inactive calls.

For 40 compounds, growth results are on record in PubChem BioAssay (NCI).

The assay has as its system MDA-MB-468 breast. Put plainly: NCI-60 one-dose screen, 48 h (100 = growth as untreated, 0 = no growth, -100 = all killed). To be noted: 10 µM unless noted.
With `COc1cc2c(=O)n(CCN(C)C)c3c4cc5c(cc4ccc3c2cc1OC)OCO5`, the growth is -66.8% (active). Turning to `Cc1oc(-c2ccc(Cl)cc2Cl)cc1C(=O)Nc1nccs1`, the growth was 94.4% (inactive). For the compound `CCN1C(=O)N(CC)C2C1NN=c1s/c(=C\c3cccnc3)c(=O)n12` (stereo not given), the growth is 23.3% (inactive). Consider `Cc1cc(N(CCCNc2ccnc3cc(Cl)ccc23)Cc2ccco2)nc(N2CCN(C)CC2)n1`, for which the growth is 73.7% (inactive).

Take `O=C(c1ccccc1)C(Br)[N+](=O)[O-]` (stereo not given): the growth is 114% (inactive). Take `COc1cc(CNc2oc(-c3ccccc3)c(-c3ccccc3)c2C#N)cc(CN2CCN(C)CC2)c1O`: the growth was 57.4% (inactive). For the compound `COc1ccc(Cn2cc(Cn3c(=O)c(-c4nc5ccccc5[nH]4)cc4ccccc43)nn2)c(OC)c1OC`, the growth was 13.6% (inactive). For `Cc1cc(C)c(OC(=O)CSc2nc3ccccc3c(=O)n2CCc2ccccc2)cc1C`, the growth was 101% (inactive).

As to `CCOC(CN1CCN(CC(C)C(=O)c2ccccc2)CC1)c1ccccc1` (stereo not given), the growth is 87.2% (inactive). Under `Nc1ccccc1-c1cc2c(c3c1[nH]c1ccccc13)CCCCC2` stands 98.2% (inactive). Under `Cc1ccc(-c2c3c(N)nc(-c4ccncc4)nc3nc3c2c(C)nn3-c2ccccc2)cc1` stands 43.6% (inactive). Take `CCCCOc1ccc(Nc2cc(Cl)ccc2C(=O)O)cn1`: the growth was 99.6% (inactive) and 103% (inactive). Turning to `C=C1C[C@@]2(C)C(CC[C@]3(C)C2CC=C2C4CC(C)(C)C[C@@H](OC(=O)/C(C)=C\C)[C@]4(C(=O)O)CC[C@]23C)C(C)(C)C1=O` (stereo not given in full), the growth was -23.9% (active).

For the compound `O=[N+]([O-])c1cccc(-c2ncc(-c3ccc(Cl)cc3Cl)[nH]2)c1`, the growth was 47.6% (inactive). Under `Nc1cc(-c2nc3sccn3c2-c2ccnc(NCCCNS(=O)(=O)c3ccc(F)cc3)n2)ccc1F` stands 41.7% (inactive); under `Fc1ccc(-c2cc(C(Cl)Cl)no2)cc1`, 104% (inactive). Regarding `c1ccc(CSc2nnc3c4c5c(sc4nc(-c4cccnc4)n23)CCCCCC5)cc1`, the growth is 0.132% (active). On to `CCCCC[n+]1ccc(SCC(=O)N(C)c2ccc(Oc3ccccc3)cc2)c2ccccc21`, for which the growth is 38.9% (inactive). Turning to `Cc1[nH]c(=O)[nH]c(=O)c1CCSSCCc1c(C)[nH]c(=O)[nH]c1=O`, the growth is 105% (inactive). Consider `COc1cc2c(cc1O)C(=O)CCCC2`, for which the growth is 87.3% (inactive). As to `O=C(NNC(=O)c1ccc(NC(=O)c2ccccn2)cc1)Nc1ccc([N+](=O)[O-])cc1`, the growth is 94.2% (inactive). Under `NS(=O)(=O)c1ccc(C(=O)NN2C(=O)c3ccccc3C2=O)cc1` stands 122% (inactive); under `O=C(CN1CCOCC1)Nc1ccc(-c2nc3ccccc3s2)cc1`, -6.69% (active); under `COc1ccc(C(=O)/C=C/c2ccc(C)cc2)cc1S(N)(=O)=O`, 60.4% (inactive).

`CC(C)(C)c1cc(C=Nc2cccc(C(F)(F)F)c2)c(O)c(C(C)(C)C)c1`: the growth was 95.8% (inactive).

For `COc1nc2ccccc2cc1-c1nc2c(cnn2-c2ccc(Br)cc2)c(=O)[nH]1`, the growth is 5.52% (active). Take `O=C(O)C(=O)O`: the growth was 94.8% (inactive). As for `COc1ccc2[nH]cc(-c3nc(-c4cn(C)c5ccncc45)cs3)c2c1`, the growth is 102% (inactive). To `CNc1ccc(Nc2ccc(S(=O)(=O)O)cc2)c2c1C(=O)c1ccccc1C2=O` belongs 98.6% (inactive); to `O=C(N/N=C\c1ccc(Cl)cc1)C(=O)N/N=C\c1ccc(Cl)cc1`, 124% (inactive); to `O=C1C=CC(n2cc(F)c(=O)[nH]c2=O)O1` (stereo not given), 85.3% (inactive).

As for `COCCOc1ccc(-c2nc3ccc(-c4nc5ccc(N6CCN(C)CC6)cc5[nH]4)cc3[nH]2)cc1`, the growth was -22.5% (active). Under `CC(C)CC1C(=O)N2CCC[C@H]2C2(O)O[C@](NC(=O)C3C=C4c5cccc6[nH]c(Br)c(c56)C[C@H]4N(C)C3)(C(C)C)C(=O)N12` (stereo not given in full) stands 20.3% (inactive); under `COc1cc(-c2cc(C(=O)Nc3nc4ccccc4s3)nc3cc(-c4ccccc4)nn23)cc(OC)c1OC`, 59.6% (inactive); under `Cn1ccnc1CN1CCSC(C(=O)Nc2ccccc2)C1` (stereo not given), 87.8% (inactive). Regarding `COC1CC2CCC(C)C(O)(O2)C(=O)C(=O)N2CCCCC2C(=O)OC(C(C)CC2CCC(O)C(OC)C2)CC(=O)C(C)C=C(C)C(O)C(OC)C(=O)C(C)CC(C)/C=C/C=C/C=C1C` (stereo not given), the growth is 23.3% (inactive). Take `C=C1CC2(OC1=O)C(=O)N(CCCCCCCCCCCCN1C(=O)C3(CC(=C)C(=O)O3)c3ccccc31)c1ccccc12` (stereo not given): the growth was 70.2% (inactive). As for `O=C1C(SCc2ccccc2)=C(Cl)CN1c1ccc(Cl)cc1`, the growth was 16.3% (inactive). With `CCCCCSB(SCCCCC)c1ccccc1`, the growth was 102% (inactive). As for `COc1ccccc1/C=C/C(=O)/C=C/c1ccccc1OC`, the growth was -61.8% (active) and -11.8% (active).
